The source of these data is PubChem BioAssay (NCATS).

Records with an inconclusive call do not appear. Entries that show only a call come without a potency. Activity calls are given as the source filed them. Calls come from the whole dose curve; as a rule, active = well fitted curve in the direction sought with a large enough effect; inconclusive = small, poorly fitted or top-dose-only effect, or another doubt; inactive = no such curve, though single readings can be large; an effect the other way counts as inactive or inconclusive.

ATP-dependent 6-phosphofructokinase (Trypanosoma brucei brucei), sequence (O15648 whole entry, looked up): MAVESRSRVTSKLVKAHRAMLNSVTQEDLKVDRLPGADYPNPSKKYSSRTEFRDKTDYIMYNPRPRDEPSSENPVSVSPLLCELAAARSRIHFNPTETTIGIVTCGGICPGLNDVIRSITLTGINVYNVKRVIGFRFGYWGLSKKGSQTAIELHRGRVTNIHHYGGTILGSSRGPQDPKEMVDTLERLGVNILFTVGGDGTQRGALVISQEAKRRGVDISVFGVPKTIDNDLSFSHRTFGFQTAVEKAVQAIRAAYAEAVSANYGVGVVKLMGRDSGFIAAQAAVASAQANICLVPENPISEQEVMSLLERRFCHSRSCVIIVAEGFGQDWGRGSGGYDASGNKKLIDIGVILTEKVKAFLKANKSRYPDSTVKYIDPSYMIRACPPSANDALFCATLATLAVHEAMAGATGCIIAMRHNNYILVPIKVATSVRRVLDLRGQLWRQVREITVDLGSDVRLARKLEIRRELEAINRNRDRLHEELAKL

In the first assay the target is ATP-dependent 6-phosphofructokinase (Trypanosoma brucei brucei) (UniProt O15648). Kind of assay: qHTS Assay to Find Inhibitors of T. brucei phosphofructokinase: hit validation (AID 492961).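 Note: luminescence reports ADP formed as PFK phosphorylates fructose-6-phosphate with ATP.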 The following applies: T. brucei PFK, ADP-Glo luminescence; series mostly up to 24.3 µM. The essentials:
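PFK 1.25 nM, F6P 0.5 mM, ATP 0.1 mM, MgCl2 5 mM, 0.1 M TEA pH 8.0, Tween20 0.01%, BSA 0.1%; 45 min RT. ADP-Glo two-step detection, luminescence. qHTS titration; curve fitting with curve-class categorization.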
On the technique in general: In qHTS, concentration-response curves come from the screen itself.
On to `CCO[C@H]1O[C@@H]([C@H](COCc2ccccc2)OCc2ccccc2)[C@@H](OCc2ccccc2)[C@H]1O`, for which the call was inactive.
As to `COc1cc(N[C@@H](C)CCCN)c2ncccc2c1`, the compound was classed as inactive.
As for `C=Cc1c(C)c2cc3nc(cc4[nH]c(cc5nc(cc1[nH]2)C(C)=C5CCC(=O)O)c(CCC(=O)OC)c4C)[C@@]1(C)C3=CC=C(C(=O)OC)[C@H]1C(=O)OC` (tested in a mixture with another compound), the outcome was inactive.
For the compound `O=C(OC[C@@H](O)CO)c1ccccc1Nc1ccnc2cc(Cl)ccc12`, the outcome was inactive.
Turning to `CO[C@]1(NC(=O)[C@H](C(=O)O)c2ccc(O)cc2)C(=O)N2C(C(=O)O)=C(CSc3nnnn3C)CO[C@H]21`, the outcome was inactive.
For the compound `COc1ccc2c(c1)N(C[C@@H](C)CN(C)C)c1ccccc1S2`, the compound was classed as inactive.
Turning to `CCC(=O)[C@@]1(C)[C@H](C)C[C@@H]2[C@@H]3CCC4=CC(=O)C=C[C@@]4(C)[C@H]3[C@H](O)C[C@]21C`, the compound was called inactive.
In the case of `CCC(C)(C)C(=O)O[C@@H]1C[C@H](C)C=C2C=C[C@H](C)[C@@H](CC[C@H]3C[C@@H](O)CC(=O)O3)[C@H]21`, the outcome was inactive.
As to `CCN(CC)[C@@H](C)CN1c2ccccc2Sc2ccccc21`, the result was inactive.
Regarding `COC(=O)[C@@H]1[C@@H]2C[C@H]3c4[nH]c5cc(OC)ccc5c4CCN3C[C@@H]2C[C@H](OC(=O)/C=C\c2cc(OC)c(OC)c(OC)c2)[C@H]1OC`, the call was inactive.
`CC=C(/C(=C/C)c1ccc(O)cc1)c1ccc(O)cc1`: the compound was classed as inactive.
`CC1(C)S[C@@H]2[C@H](NC(=O)[C@@H](N)c3ccccc3)C(=O)N2[C@H]1C(=O)O[C@H]1OC(=O)c2ccccc21`: the outcome was inactive.

For another assay, the target named is Ubiquitin carboxyl-terminal hydrolase 1 (Homo sapiens) (UniProt O94782). The experiment in a line: Inhibitors of USP1/UAF1: Pilot qHTS (AID 504865). Note: nearly all actives have a fitted effect of over 35% in size. Note: potency is the fitted concentration of half-maximal effect. The following applies: purified USP1/UAF1, Ub-rhodamine cleavage fluorescence; series mostly up to 114 µM. The essentials: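 In 50mM HEPES pH 7.8 containing 0.5mM EDTA, 1mM TCEP, 0.1 mg/ml BSA and 0.01% Tween-20, 1nM USP1/UAF1 is exposed to compound for 15 min, then Ub-Rho (150nM final) is added and fluorescence is read over time.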
Ubiquitin carboxyl-terminal hydrolase 1 (Homo sapiens), sequence (O94782 whole entry, looked up): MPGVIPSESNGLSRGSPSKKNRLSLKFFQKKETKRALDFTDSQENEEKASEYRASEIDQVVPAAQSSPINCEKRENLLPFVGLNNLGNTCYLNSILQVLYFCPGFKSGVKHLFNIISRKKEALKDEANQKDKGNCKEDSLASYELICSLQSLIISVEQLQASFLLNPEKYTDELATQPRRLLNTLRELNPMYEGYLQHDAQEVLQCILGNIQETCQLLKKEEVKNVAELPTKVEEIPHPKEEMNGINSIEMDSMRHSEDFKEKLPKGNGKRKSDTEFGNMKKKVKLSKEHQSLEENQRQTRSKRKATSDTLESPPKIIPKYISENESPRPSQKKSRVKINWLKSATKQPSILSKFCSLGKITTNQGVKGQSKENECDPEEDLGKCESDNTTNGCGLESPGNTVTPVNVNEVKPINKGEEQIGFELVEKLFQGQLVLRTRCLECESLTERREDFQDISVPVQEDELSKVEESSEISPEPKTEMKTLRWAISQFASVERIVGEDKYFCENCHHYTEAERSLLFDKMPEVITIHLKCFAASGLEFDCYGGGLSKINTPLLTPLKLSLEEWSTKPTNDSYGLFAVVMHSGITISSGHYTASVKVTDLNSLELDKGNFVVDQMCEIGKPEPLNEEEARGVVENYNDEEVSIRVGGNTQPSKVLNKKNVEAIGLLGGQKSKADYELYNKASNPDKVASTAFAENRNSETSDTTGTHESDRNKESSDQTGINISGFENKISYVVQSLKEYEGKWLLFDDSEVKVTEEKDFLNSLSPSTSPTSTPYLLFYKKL
For the compound `FC(F)(F)c1ccccc1-c1ccc2ncnc(NC3CCNCC3)c2c1`, the Potency entry was “inactive”.
On to `C1CCC(C(C[C@@H]2CCCCN2)C2CCCCC2)CC1`, for which the Potency result is “inactive”.
Consider `Nc1ncnc2c1nc(Br)n2[C@H]1O[C@H]2COP(=O)(O)O[C@H]2[C@@H]1O`, for which the Potency result was “inactive”.
With `COc1cc(N[C@@H](C)CCCN)c2ncccc2c1`, the Potency is 3.98 µM (active).
With `C[C@@H](CN1c2ccccc2Sc2ccccc21)N(C)C`, the Potency result is “inactive”.
Regarding `C[C@@H](Cc1cccc(C(F)(F)F)c1)NCCOC(=O)c1ccccc1`, the Potency entry was “inactive”.
Turning to `C=C(C)[C@H]1CC[C@]2(C(=O)O)CC[C@]3(C)[C@@H](CC[C@H]4[C@@]5(C)CC[C@@H](O)C(C)(C)[C@@H]5CC[C@@]43C)[C@H]12`, the Potency result is “inactive”.
As to `Nc1ncnc2c1ncn2[C@@H]1O[C@H](COP(=O)(O)O)[C@@H](O)[C@@H]1O`, the Potency entry is “inactive”.
As for `CC1=C(CCC(=O)O)c2cc3nc(cc4[nH]c(cc5[nH]c(cc1n2)c(C)c5C(C)O)c(C)c4C(C)O)C(C)=C3CCC(=O)O` (configuration not stated), the Potency result is “inactive”.
Still for that read-out and setting: with `CO[C@]1(NC(=O)[C@H](C(=O)O)c2ccc(O)cc2)C(=O)N2C(C(=O)O)=C(CSc3nnnn3C)CO[C@H]21` the entry was “inactive”; with `CCN(CC)CCOC(=O)[C@@H](c1ccccc1)C1CCCCC1`, “inactive”; with `O[C@@](CCN1CCCCC1)(c1ccccc1)[C@@H]1C[C@H]2C=C[C@@H]1C2`, “inactive”.
Consider `C[C@@](N)(C(=O)O)c1cccc(CC(=O)O)c1`, for which the Potency result is “inactive”.
Turning to `Nc1ncn([C@H]2O[C@@H](CO)[C@@H](O)[C@@H]2O)c(=O)n1`, the Potency result is “inactive”.
On the same count and under the same terms, then `C[C@@H]1O[C@H](O[C@@H]2[C@H](C)O[C@H](O[C@@H]3[C@H](C)O[C@H](O[C@H]4CC[C@]5(C)[C@@H](CC[C@@H]6[C@H]5C[C@@H](O)[C@]5(C)[C@@H](C7=CC(=O)OC7)CC[C@]65O)C4)C[C@@H]3O)C[C@@H]2O)C[C@H](O)[C@@H]1O`, with “inactive”.
In the case of `Cc1onc(-c2c(F)cccc2Cl)c1C(=O)N[C@H]1C(=O)N2[C@H]1SC(C)(C)[C@H]2C(=O)O`, the Potency result was “inactive”.
Take `CCN(CC)[C@@H](C)CN1c2ccccc2Sc2ccccc21`: the Potency result was “inactive”.
Turning to `COC(=O)[C@@H]1[C@@H]2C[C@H]3c4[nH]c5cc(OC)ccc5c4CCN3C[C@@H]2C[C@H](OC(=O)/C=C\c2cc(OC)c(OC)c(OC)c2)[C@H]1OC`, the Potency entry is “inactive”.
Consider `CO[C@@H]1CC[C@@]2(C)[C@@H](CC[C@@]3(C)[C@H]2CC=C2[C@H]4CC(C)(C)[C@H](O)[C@@H](OC(C)=O)[C@]4(CO)[C@H](O)C[C@]23C)[C@@]1(C)CO` (tested in a mixture with another compound), for which the Potency entry was “inactive”.
In the case of `Cc1ccnc(N)c1`, the Potency entry is “inactive”.

The target of a further assay is DNA dC->dU-editing enzyme APOBEC-3G (Homo sapiens) (UniProt Q9HC16). The experiment in a line: qHTS for inhibitors of Vif-A3G interactions: Validation (AID 588379). The conditions noted are these: Vif-A3G protein interaction assay; series mostly up to 46.1 µM. The essentials: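 Yellow fluorescence (Ex 488, Em 500-530) of Vif-coexpressing HeLa A3G-eYFP cells, scanned by Acumen cytometer, reports blocked A3G degradation. Cells plated at 700/well overnight at 37 deg C before compound addition, then a further overnight compound incubation at 37 deg C.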
DNA dC->dU-editing enzyme APOBEC-3G (Homo sapiens), sequence (Q9HC16 whole entry, looked up): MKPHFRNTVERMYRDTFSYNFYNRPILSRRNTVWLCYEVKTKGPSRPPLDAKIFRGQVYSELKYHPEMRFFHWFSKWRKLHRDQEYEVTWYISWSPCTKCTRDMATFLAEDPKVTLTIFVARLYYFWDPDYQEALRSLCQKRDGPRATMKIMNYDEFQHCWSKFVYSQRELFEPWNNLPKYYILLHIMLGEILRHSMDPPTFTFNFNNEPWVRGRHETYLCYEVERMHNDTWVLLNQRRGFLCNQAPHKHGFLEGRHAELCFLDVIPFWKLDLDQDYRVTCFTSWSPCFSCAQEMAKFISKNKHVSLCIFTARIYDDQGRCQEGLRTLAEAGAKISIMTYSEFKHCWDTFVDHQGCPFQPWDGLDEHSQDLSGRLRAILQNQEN
As to `Cc1cc2ccc(=O)oc2cc1OC[C@@H](O)C(C)(C)O`, the call was inactive.
Consider `Nc1ncnc2c1nc(Br)n2[C@H]1O[C@H]2COP(=O)(O)O[C@H]2[C@@H]1O`, for which the result was inactive.
With `CC/C=C\C[C@H]1C(=O)CC[C@@H]1CC(=O)O`, the call was inactive.
With `C[C@@](N)(C(=O)O)c1cccc(CC(=O)O)c1`, the result was inactive.
For `NCCC(=O)N[C@@H](Cc1cnc[nH]1)C(=O)O`, the result was inactive.
`C/C(=C\CNc1ncnc2nc[nH]c12)CO`: the result was inactive.
In the case of `COc1cc2ccc(=O)oc2c(O)c1O`, the call was inactive.
Consider `O=c1cc(-c2cccc(O)c2)oc2cc(O)ccc12`, for which the compound was called inactive.
Regarding `CN1[C@H](CC(=O)c2ccccc2)CCC[C@H]1C[C@@H](O)c1ccccc1`, the call was inactive.
Regarding `Cc1ccnc(N)c1`, the result was inactive.
